Data published in ChEMBL document CHEMBL1961873, “Compounds: GSK PKIS; Assays: Nanosyn kinase panel” (2012).

Columns and labels:
[1] = biological target: Dual specificity protein kinase CLK3 (Homo sapiens) (UniProt P49761); conditions: at 1 µM;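 also: each value is the mean inhibition of CLK3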
[2] = biological target: Dual specificity tyrosine-phosphorylation-regulated kinase 1A (Homo sapiens) (UniProt Q13627); conditions: at 0.1 µM
[3] = biological target: Dual specificity tyrosine-phosphorylation-regulated kinase 1A (Homo sapiens) (UniProt Q13627); conditions: at 1 µM
[4] = biological target: Dual specificity tyrosine-phosphorylation-regulated kinase 1B (Homo sapiens) (UniProt Q9Y463); conditions: at 0.1 µM
Dual specificity tyrosine-phosphorylation-regulated kinase 1B (Homo sapiens), sequence (Q9Y463 whole entry, looked up): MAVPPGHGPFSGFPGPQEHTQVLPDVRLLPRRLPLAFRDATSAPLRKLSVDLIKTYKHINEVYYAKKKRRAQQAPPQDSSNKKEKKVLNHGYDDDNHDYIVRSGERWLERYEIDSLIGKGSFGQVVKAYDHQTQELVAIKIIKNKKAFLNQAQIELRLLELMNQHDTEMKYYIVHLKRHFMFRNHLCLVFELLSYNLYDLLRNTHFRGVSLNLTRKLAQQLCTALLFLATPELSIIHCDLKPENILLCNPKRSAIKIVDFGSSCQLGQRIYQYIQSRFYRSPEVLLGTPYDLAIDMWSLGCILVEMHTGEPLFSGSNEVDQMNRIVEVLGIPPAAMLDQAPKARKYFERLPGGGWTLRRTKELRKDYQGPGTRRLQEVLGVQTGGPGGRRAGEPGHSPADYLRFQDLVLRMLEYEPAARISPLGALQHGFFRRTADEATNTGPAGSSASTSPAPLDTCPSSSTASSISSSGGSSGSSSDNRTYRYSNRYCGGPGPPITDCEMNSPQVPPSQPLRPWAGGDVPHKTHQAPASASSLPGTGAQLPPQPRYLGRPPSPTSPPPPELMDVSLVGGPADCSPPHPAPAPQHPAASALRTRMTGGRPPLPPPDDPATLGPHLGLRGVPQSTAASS

[5] = biological target: Dual specificity tyrosine-phosphorylation-regulated kinase 1B (Homo sapiens) (UniProt Q9Y463); conditions: at 1 µM
[6] = biological target: T1, Dual specificity tyrosine-phosphorylation-regulated kinase 2 (Homo sapiens) (UniProt Q92630); conditions: at 0.1 µM
T1 sequence (whole entry): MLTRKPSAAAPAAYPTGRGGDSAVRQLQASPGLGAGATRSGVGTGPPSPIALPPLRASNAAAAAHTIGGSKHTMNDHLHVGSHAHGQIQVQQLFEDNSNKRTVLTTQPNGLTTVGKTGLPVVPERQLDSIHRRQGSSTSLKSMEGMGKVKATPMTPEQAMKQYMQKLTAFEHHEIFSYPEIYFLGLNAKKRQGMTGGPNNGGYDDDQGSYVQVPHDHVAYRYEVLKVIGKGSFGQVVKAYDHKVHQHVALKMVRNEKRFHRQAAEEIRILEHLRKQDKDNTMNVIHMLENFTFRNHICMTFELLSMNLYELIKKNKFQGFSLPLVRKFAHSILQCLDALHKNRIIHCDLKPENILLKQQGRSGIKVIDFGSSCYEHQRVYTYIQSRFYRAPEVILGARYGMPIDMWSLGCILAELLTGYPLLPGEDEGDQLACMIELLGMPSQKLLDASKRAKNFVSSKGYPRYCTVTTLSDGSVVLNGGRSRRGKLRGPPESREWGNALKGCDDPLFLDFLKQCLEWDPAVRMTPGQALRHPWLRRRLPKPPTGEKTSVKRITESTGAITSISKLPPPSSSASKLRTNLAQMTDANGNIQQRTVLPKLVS

[7] = biological target: T1, Dual specificity tyrosine-phosphorylation-regulated kinase 2 (Homo sapiens); conditions: at 1 µM
[8] = biological target: Glycogen synthase kinase-3 alpha (Homo sapiens) (UniProt P49840); conditions: at 0.1 µM
Glycogen synthase kinase-3 alpha (Homo sapiens), sequence (P49840 2-483 limits assumed): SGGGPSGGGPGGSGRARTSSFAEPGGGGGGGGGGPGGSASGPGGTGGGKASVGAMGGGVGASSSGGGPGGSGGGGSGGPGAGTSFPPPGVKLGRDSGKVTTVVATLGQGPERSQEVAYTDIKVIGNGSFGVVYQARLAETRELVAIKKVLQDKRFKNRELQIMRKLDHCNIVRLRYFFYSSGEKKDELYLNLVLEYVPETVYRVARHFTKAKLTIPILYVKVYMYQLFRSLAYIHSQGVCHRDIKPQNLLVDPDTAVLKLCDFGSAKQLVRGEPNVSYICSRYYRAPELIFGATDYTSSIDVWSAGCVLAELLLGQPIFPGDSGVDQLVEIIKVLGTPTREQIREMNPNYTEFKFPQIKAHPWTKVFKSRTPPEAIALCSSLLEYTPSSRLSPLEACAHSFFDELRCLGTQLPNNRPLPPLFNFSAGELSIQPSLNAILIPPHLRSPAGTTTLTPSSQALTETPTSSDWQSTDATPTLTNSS

[9] = biological target: Glycogen synthase kinase-3 alpha (Homo sapiens) (UniProt P49840); conditions: at 1 µM
[10] = biological target: Glycogen synthase kinase-3 beta (Homo sapiens) (UniProt P49841); conditions: at 0.1 µM
Glycogen synthase kinase-3 beta (Homo sapiens), sequence (P49841 whole entry, looked up): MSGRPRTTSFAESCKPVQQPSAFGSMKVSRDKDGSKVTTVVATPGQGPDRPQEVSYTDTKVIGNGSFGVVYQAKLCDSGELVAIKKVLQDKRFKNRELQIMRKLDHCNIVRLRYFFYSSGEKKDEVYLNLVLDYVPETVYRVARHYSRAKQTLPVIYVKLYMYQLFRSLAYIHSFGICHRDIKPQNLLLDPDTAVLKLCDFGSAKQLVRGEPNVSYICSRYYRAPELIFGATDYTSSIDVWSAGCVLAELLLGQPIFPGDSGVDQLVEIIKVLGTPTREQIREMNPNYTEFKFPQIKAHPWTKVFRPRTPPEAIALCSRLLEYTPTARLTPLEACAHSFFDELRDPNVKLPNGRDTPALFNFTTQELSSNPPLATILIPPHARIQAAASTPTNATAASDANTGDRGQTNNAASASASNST

[11] = biological target: Glycogen synthase kinase-3 beta (Homo sapiens) (UniProt P49841); conditions: at 1 µM
[12] = biological target: Homeodomain-interacting protein kinase 1 (Homo sapiens) (UniProt Q86Z02); conditions: at 0.1 µM
Homeodomain-interacting protein kinase 1 (Homo sapiens), sequence (Q86Z02 whole entry, looked up): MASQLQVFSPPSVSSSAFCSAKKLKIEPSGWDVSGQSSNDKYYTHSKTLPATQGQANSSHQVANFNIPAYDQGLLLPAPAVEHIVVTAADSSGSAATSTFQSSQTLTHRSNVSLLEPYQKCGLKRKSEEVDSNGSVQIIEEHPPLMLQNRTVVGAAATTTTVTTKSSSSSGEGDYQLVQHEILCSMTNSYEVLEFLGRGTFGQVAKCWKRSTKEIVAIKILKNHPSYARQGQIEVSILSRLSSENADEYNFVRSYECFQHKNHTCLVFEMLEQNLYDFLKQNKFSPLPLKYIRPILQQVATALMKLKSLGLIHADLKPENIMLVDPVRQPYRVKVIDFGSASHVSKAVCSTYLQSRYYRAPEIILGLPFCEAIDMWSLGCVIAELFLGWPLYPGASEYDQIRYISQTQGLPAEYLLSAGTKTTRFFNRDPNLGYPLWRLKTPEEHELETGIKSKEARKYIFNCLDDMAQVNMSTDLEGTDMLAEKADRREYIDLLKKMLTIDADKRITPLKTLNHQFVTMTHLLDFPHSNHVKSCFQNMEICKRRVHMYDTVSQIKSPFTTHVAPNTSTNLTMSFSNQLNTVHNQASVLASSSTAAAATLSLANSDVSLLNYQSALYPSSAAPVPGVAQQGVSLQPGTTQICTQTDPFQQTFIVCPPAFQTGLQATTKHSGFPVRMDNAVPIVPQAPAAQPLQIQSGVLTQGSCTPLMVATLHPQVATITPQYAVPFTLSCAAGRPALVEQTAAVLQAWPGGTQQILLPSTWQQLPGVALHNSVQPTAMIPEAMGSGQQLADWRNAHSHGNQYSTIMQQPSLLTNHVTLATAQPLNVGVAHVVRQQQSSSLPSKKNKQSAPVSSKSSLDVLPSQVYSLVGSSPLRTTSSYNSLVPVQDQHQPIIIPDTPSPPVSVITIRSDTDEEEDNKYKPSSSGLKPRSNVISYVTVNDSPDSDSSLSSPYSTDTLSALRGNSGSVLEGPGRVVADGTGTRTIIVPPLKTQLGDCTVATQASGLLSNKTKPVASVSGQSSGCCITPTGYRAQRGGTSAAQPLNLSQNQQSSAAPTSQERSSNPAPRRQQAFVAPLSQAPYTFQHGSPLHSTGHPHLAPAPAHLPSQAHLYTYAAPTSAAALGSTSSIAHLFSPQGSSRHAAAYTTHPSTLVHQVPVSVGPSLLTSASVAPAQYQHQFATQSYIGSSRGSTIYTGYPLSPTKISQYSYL

[13] = biological target: Homeodomain-interacting protein kinase 1 (Homo sapiens) (UniProt Q86Z02); conditions: at 1 µM
[14] = biological target: T2, Homeodomain-interacting protein kinase 4 (Homo sapiens) (UniProt Q8NE63); conditions: at 0.1 µM
T2 sequence (whole entry): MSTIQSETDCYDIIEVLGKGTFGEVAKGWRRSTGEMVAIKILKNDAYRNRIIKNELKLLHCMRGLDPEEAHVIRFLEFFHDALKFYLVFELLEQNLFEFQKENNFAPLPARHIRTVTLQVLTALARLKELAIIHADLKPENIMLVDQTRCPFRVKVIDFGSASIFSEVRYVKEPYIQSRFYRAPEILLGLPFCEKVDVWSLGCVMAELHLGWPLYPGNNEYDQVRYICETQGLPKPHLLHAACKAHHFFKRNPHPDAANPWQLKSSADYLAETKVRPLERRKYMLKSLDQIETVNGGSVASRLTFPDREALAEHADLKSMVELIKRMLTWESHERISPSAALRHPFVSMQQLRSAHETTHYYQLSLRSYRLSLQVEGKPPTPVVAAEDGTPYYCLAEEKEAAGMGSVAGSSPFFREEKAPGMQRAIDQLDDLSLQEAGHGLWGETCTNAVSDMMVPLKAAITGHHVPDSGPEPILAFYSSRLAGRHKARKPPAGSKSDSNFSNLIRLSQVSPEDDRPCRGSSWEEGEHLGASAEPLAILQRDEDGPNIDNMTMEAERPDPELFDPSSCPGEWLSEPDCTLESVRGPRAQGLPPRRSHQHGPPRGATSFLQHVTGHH

[15] = biological target: T2, Homeodomain-interacting protein kinase 4 (Homo sapiens); conditions: at 1 µM
[16] = biological target: Mitogen-activated protein kinase 9 (Homo sapiens) (UniProt P45984); conditions: at 0.1 µM
Mitogen-activated protein kinase 9 (Homo sapiens), sequence (P45984 whole entry, looked up): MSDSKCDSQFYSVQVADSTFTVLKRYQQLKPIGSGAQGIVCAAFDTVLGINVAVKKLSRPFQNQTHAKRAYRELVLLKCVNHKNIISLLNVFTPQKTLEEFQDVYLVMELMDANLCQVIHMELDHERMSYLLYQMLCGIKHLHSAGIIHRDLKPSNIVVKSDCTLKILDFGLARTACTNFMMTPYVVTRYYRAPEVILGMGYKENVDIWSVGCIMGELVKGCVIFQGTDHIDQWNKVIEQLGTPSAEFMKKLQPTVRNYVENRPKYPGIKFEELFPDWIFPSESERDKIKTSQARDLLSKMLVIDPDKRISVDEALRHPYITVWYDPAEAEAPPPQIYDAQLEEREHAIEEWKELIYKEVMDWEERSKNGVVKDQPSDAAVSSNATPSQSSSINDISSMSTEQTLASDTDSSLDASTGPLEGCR

[17] = biological target: Mitogen-activated protein kinase 9 (Homo sapiens) (UniProt P45984); conditions: at 1 µM
[18] = biological target: Mitogen-activated protein kinase 1 (Homo sapiens) (UniProt P28482); conditions: at 0.1 µM
Mitogen-activated protein kinase 1 (Homo sapiens), sequence (P28482 whole entry): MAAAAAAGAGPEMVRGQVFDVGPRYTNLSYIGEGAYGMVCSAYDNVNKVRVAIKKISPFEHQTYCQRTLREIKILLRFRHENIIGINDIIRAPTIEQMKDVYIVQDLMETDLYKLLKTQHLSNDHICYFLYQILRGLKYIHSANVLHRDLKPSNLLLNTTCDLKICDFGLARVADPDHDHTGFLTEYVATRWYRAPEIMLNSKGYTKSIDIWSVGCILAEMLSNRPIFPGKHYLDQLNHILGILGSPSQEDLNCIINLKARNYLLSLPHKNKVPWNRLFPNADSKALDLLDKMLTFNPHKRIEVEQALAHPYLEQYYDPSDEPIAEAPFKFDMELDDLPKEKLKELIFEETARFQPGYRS

[19] = biological target: Mitogen-activated protein kinase 1 (Homo sapiens) (UniProt P28482); conditions: at 1 µM
[20] = biological target: Mitogen-activated protein kinase 3 (Homo sapiens) (UniProt P27361); conditions: at 0.1 µM;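 also: each value is a mean inhibition figure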
Mitogen-activated protein kinase 3 (Homo sapiens), sequence (P27361 whole entry): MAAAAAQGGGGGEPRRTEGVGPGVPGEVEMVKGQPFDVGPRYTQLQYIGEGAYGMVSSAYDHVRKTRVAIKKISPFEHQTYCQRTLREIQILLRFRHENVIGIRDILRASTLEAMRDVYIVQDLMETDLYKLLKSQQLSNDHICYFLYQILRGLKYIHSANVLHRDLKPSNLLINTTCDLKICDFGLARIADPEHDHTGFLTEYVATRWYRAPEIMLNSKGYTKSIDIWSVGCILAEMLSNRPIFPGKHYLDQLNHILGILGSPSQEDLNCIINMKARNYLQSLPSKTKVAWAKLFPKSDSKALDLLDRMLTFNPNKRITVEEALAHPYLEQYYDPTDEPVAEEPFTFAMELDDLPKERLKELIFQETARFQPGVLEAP

Dual specificity protein kinase CLK3 (Homo sapiens), sequence (P49761 whole entry, looked up): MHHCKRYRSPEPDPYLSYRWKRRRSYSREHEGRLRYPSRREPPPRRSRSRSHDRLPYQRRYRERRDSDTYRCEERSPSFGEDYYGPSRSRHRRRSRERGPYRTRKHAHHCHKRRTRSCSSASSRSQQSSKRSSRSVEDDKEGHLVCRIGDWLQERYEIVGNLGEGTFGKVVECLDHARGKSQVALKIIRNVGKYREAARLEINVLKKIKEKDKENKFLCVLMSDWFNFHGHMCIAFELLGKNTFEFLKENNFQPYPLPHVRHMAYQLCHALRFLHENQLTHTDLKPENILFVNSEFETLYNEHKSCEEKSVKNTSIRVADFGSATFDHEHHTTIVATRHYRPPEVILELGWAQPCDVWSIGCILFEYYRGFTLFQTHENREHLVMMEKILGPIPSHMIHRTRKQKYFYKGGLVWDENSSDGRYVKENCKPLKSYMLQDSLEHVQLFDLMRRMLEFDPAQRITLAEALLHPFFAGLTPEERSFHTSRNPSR

Row | SMILES | inhibition [1] [%] | inhibition [2] [%] | inhibition [3] [%] | inhibition [4] [%] | inhibition [5] [%] | inhibition [6] [%] | inhibition [7] [%] | inhibition [8] [%] | inhibition [9] [%] | inhibition [10] [%] | inhibition [11] [%] | inhibition [12] [%] | inhibition [13] [%] | inhibition [14] [%] | inhibition [15] [%] | inhibition [16] [%] | inhibition [17] [%] | inhibition [18] [%] | inhibition [19] [%] | inhibition [20] [%]
1 | COc1cc2ncn(-c3cc(OCc4cccs4)c(C(N)=O)s3)c2cc1OC | 0.59 | -2.96 | -0.93 | -3.74 | -1.79 | 0.17 | 4.35 | 0.28 | 6.22 | 0.55 | 7.28 | 1.93 | 18.1 | 20.2 | 63.3 | 0.6 | 4.51 | 5.16 | 2.33 | 3.68
2 | COC(=O)Nc1nc2ccc(Sc3ccc(NC(=O)Nc4cc(C(F)(F)F)ccc4F)cc3)cc2[nH]1 | 2.87 | 0.92 | 1.72 | 1.9 | 3.2 | 0.2 | 0.89 | 0.12 | 0.68 | 2.16 | 1.89 | 1.74 | 3.89 | 3.14 | 25.5 | 33.9 | 6.37 | -0.51 | -0.71 | 1.68
3 | COc1ccc2ncn(-c3cc(O[C@H](C)c4ccccc4Cl)c(C(N)=O)s3)c2c1 | -2.47 | -1.4 | 0.78 | -5.09 | -1.96 | 2.27 | 2.75 | -1.42 | 1.7 | -1.37 | -0.28 | -4.71 | -1.67 | 0.62 | 5.59 | 2.17 | -0.22 | 5.14 | 4.54 | 4.56
4 | CS(=O)(=O)CCNCc1ccc(-c2ccc3ncnc(Nc4ccc(OCc5ccccc5)c(Br)c4)c3c2)o1 | -3.65 | -3.54 | -2.54 | -5.79 | -4.49 | 2.81 | 1.15 | -0.62 | -0.89 | -1.65 | -1.69 | -5.84 | -4.53 | 0.44 | 2.6 | 2.5 | 0.7 | 5.3 | 4.08 | 5.25
5 | O=C(NCC1CC1)c1ccc(-c2cccc(C(=O)NC3CC3)c2)cc1 | 2.44 | 0.99 | 2.88 | 0.66 | 1.93 | 2.27 | 3.38 | 1.5 | 3.17 | 1.32 | 0.48 | -0.22 | 5.27 | 2.02 | 5.47 | 3.38 | 2.6 | 1.42 | 1.43 | 1.22
6 | COc1cc(C)c(N(C)C(=O)CN(C)C)cc1Nc1nc(Nc2cccc(F)c2C(N)=O)c2cc[nH]c2n1 | -1.03 | 2.09 | 15.2 | -1.79 | 13.1 | 2.31 | 1.64 | -2.99 | -1.13 | -3.79 | -3.33 | -4.07 | 2.02 | 0.06 | 4.88 | 1.42 | 2.97 | 0.6 | 3.4 | 2.26
7 | Clc1ccc(CNc2nccc(-c3cnn4ncccc34)n2)cc1 | 6.69 | 16 | 58 | 28.6 | 74.2 | 0.77 | 7.51 | 2.42 | 9.8 | 2.82 | 11.6 | 14.8 | 57.9 | 11.9 | 49 | 3.52 | 5.1 | 4.19 | 3.23 | 3.04
8 | CCS(=O)(=O)c1ccc(OC)c(Nc2ncc(-c3ccccc3Cl)o2)c1 | 8.78 | 0.71 | 5.06 | 1.56 | 5.7 | 1.98 | 11.8 | 0.38 | 1.64 | 1.56 | 1.12 | 1.24 | 9.06 | 8.83 | 47.5 | 1.42 | 1.23 | 0.66 | 0.84 | 1.66
9 | CS(=O)(=O)CCNCc1cc(-c2cc3c(Nc4ccc(OCc5cccc(F)c5)c(Cl)c4)ncnc3s2)cs1 | 0.02 | 2.31 | 3.13 | -1.81 | -0.61 | 3.75 | 8.37 | 2.31 | 2.97 | 1.53 | 1.78 | -2.22 | -1.08 | -0.67 | 1.29 | 3.11 | 7.13 | 5.61 | 7.79 | 4.58
10 | Fc1ccc(-c2ncn(CCCN3CCOCC3)c2-c2ccncc2)cc1 | 0.51 | -0.26 | 0.01 | -0.42 | -0.19 | -0.03 | 0.55 | -0.11 | 4.21 | -0.54 | 1.01 | -3.44 | -1.47 | -2.02 | -2.54 | 2.43 | 6.68 | 0.12 | 1.09 | 4.06
11 | C[C@@H](Oc1cc(-n2cnc3ccc(OC4CCN(C)CC4)cc32)sc1C(N)=O)c1ccccc1Cl | -2.38 | -0.72 | 0.72 | -4.55 | -3.42 | 2.47 | 7.45 | -1.18 | -0.34 | -1.76 | -0.12 | -4.32 | 2.08 | 3.54 | 28.7 | 1.24 | 5.06 | 5.74 | 6.64 | 3.11
12 | COc1cc2ncn(-c3cc(OCCc4ccccc4)c(C(N)=O)s3)c2cc1OC | 3.27 | 3.14 | 3.09 | 1.95 | 1.81 | -0.08 | 4.14 | 0.82 | 3.18 | 0.44 | 0.1 | -0.4 | 3.92 | 2.74 | 19.1 | 4.17 | 3.52 | 1.47 | 3.64 | 0.38
13 | Cc1ccc(C(=O)NC2CCC2)cc1-c1ccc(C(=O)NCC2CC2)cc1 | 1.28 | 2.74 | 5.39 | 1.78 | 2.49 | 2.22 | 3.3 | 1.01 | 4.22 | 0.28 | 3.43 | -0.93 | 2.06 | -0.06 | 1.07 | 2.74 | 3.35 | 0.32 | 3.11 | 2.05
